Measurements as given in PubChem BioAssay AID743261 (The Scripps Research Institute Molecular Screening Center, 2014).
Hit rate of the full screen: of about 3,300 compounds, about 35 (1%) were called active. Cut-off read from the data, not from the text of the source: active = inhibition above about 11%; inactive = the rest. Not all results are given here.

Each compound was assayed against 1-phosphatidylinositol 4,5-bisphosphate phosphodiesterase beta-3 (Homo sapiens) (UniProt Q01970) (assay: retest of human PLCB3 enzyme blockers – biochemical, fluorescence, purified enzyme, confirmation (AID 743261)). Details: purified PLC-beta3, fluorogenic substrate fluorescence; at 12.3 µM; active compounds read high.
Sequence of 1-phosphatidylinositol 4,5-bisphosphate phosphodiesterase beta-3 (Homo sapiens) (Q01970 whole entry, looked up): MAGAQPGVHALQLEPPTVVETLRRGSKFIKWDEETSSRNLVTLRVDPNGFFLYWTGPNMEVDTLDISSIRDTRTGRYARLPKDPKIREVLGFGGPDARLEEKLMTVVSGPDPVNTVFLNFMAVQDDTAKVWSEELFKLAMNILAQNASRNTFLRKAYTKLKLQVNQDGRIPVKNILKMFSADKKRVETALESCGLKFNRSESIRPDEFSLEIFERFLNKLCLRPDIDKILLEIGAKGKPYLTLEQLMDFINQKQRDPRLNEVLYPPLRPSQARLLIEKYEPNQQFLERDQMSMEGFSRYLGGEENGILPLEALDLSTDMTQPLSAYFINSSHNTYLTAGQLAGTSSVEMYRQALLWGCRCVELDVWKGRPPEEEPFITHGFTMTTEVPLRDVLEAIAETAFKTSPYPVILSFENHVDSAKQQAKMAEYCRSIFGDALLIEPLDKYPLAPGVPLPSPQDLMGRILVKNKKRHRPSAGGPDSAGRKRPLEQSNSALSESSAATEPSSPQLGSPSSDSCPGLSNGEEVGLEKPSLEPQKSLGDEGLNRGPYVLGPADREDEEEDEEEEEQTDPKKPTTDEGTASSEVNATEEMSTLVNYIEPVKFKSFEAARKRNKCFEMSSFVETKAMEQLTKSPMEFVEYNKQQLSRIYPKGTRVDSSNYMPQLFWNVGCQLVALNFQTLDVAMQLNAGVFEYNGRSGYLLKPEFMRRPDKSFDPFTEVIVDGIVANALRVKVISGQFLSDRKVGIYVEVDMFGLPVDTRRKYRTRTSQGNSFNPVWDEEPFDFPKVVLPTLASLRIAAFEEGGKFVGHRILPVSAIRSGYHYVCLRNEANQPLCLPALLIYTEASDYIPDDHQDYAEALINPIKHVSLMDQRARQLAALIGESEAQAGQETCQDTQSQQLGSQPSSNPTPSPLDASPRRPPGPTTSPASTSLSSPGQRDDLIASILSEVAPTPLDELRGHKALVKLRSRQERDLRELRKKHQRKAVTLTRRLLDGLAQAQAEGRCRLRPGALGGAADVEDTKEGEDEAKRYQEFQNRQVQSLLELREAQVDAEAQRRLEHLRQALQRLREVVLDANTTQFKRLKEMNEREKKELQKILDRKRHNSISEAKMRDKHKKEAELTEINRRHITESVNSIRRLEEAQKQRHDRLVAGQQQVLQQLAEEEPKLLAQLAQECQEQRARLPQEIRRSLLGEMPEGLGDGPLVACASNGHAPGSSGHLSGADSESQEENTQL

| Structure (SMILES) | inhibition |
| --- | --- |
| Cc1cccc(NC(=O)c2ccc3c(=O)n(CC4CCCO4)c(=S)[nH]c3c2)c1 (stereo not given) | 1.92% (inactive) |
| CC(C)Cn1cnc2c1c(=O)n(CC(O)c1ccccc1)c(=O)n2CC(C)C (stereo not given) | -3.57% (inactive) |
| O=c1ccc2c(-c3ccccc3S(=O)(=O)O)c3ccc(O)c(O)c3oc-2c1O | 21% (active) |
| CCn1c(SCC(C)=O)nc2sc3c(c2c1=O)CCCC3 | -2% (inactive) |
| CC1(C)CC(=O)C=C(NCCN2CCNCC2)C1 | -4.21% (inactive) |
| CN(C)S(=O)(=O)c1cccc(NC(=O)COC(=O)C2(c3ccccc3F)CCCC2)c1 | 0.6% (inactive) |
| O=C(Nc1ccc(Br)cc1)C1CCC(=O)N1Cc1ccccc1Cl (stereo not given) | -0.11% (inactive) |
| Cc1cc(NC(=O)COn2nnc3ccccc32)no1 | -9.92% (inactive) |
| CCCCn1c(SCC(=O)N2CCCC2=O)nc2cc(S(N)(=O)=O)ccc21 | 0.23% (inactive) |
| O=C(C(c1ccccc1)c1ccccc1)N1CCN(CC(O)COc2ccccc2)CC1 (stereo not given) | 3.79% (inactive) |
| COc1ccc(C(N)c2csc(NC(=O)Nc3cccc(C(F)(F)F)c3)n2)cc1 (stereo not given) | 3.1% (inactive) |
| CCn1c(/C=C/Nc2ccccc2)[n+](CC)c2ccc(C(=O)OCC(F)(F)F)cc21 | -12.7% (inactive) |
| COC(=O)N(C)C[C@@H]1OCc2cnnn2CCCC(=O)N([C@@H](C)CO)C[C@@H]1C | -4.12% (inactive) |
| Cc1ccc(C(=O)Nc2ccc(C)c(S(=O)(=O)N(C)C)c2)s1 | -7.5% (inactive) |
| CC(C)(C)c1ccc(C(=O)Nc2cc(Cl)c(Br)cc2C(=O)O)cc1 | -8.39% (inactive) |
| Cc1cc(NC(=O)CN2C(=O)NC(CC(C)C)C2=O)no1 (stereo not given) | 0.1% (inactive) |
| COC(=O)C[C@@H]1CC[C@@H]2[C@H](COc3ccc(NC(=O)c4cccc(F)c4)cc3C(=O)N2C)O1 | 2.78% (inactive) |
| C[C@]12c3[nH]c4ccc(Cl)cc4c3CCN1C(=O)[C@@H](CC(=O)NCCCn1ccnc1)C[C@@H]2C(=O)N1CCOCC1 | -2.45% (inactive) |
| Cc1ccc(Cn2ccc(NC(=O)C3C4CCC(C4)C3C(=O)O)n2)cc1 (stereo not given) | -9.86% (inactive) |
| COc1ccc(S(=O)(=O)N2CCC(C(=O)OCC(=O)c3ccccc3)CC2)cc1[N+](=O)[O-] | 0.58% (inactive) |
| COc1ccc(-c2ccc(CN3C(CC(C)C)C(=O)N(Cc4cn(CC5CCCCC5)nn4)CCS3(=O)=O)cc2)cc1 (stereo not given) | -1.28% (inactive) |
| Cc1ccc(-c2cn(S(=O)(=O)c3cccc([N+](=O)[O-])c3)nc2N)cc1 | -2.7% (inactive) |
| CNC(=O)c1ccc(NC(=O)c2cccc(C(F)(F)F)c2)cc1 | -1.78% (inactive) |

| Structure (SMILES) | inhibition |
| --- | --- |
| CCCCNc1ccc(C(=O)Nc2cccc(C)n2)cc1[N+](=O)[O-] | -2.68% (inactive) |
| CS(=O)(=O)N(Cc1ccc(Cl)cc1)c1ccc(C(=O)NCCSCc2ccco2)cc1 | 1.86% (inactive) |
| Nc1nnc(SCC(=O)OCc2ccc(Cl)c(Cl)c2)s1 | -2.66% (inactive) |
| Cc1cc2nc(SCCN3CCOCC3)[nH]c2cc1C | 0.27% (inactive) |
| CC(=O)c1c(C)[nH]c(C(=O)OCC(=O)Nc2cc(S(=O)(=O)N3CCCCC3)ccc2C)c1C | 2.76% (inactive) |
| CCOC(=O)Nc1ccc(NC(=O)OCC)cc1 | 4.88% (inactive) |
| CCOc1ccc(OCC)c(NC(=O)CSc2nnc(Cn3cnc4ccccc43)n2C)c1 | 2.61% (inactive) |
| OC(CNCC1CCCO1)Cn1c2ccc(Br)cc2c2cc(Br)ccc21 (stereo not given) | -1.89% (inactive) |
| NC1=CC(=O)C(=O)c2cccnc21 | -2.06% (inactive) |
| CN(CC(=O)Nc1ccccc1Cl)C(=O)COc1cccc2c1OC(C)(C)C2 | 0.64% (inactive) |
| COc1ccccc1C(=O)N1C(CC(=O)Nc2ccccc2C)C(=O)NC2CCCCC21 (stereo not given) | -8.41% (inactive) |
| Cc1cccc(C(=O)NCCCN2CCCC2=O)c1 | 2.72% (inactive) |
| CN(C(=O)c1cccc(NC(=O)Cc2cccc([N+](=O)[O-])c2)c1)C1CCCCC1 | 2.33% (inactive) |
| O=C(CCNS(=O)(=O)c1ccc(Br)cc1)NCC1CCCO1 (stereo not given) | 1.04% (inactive) |
| COC(=O)CN1C(=O)C(O)=C(C(C)=O)C1c1ccc([N+](=O)[O-])cc1 (stereo not given) | 2.66% (inactive) |
| Cc1ccc(N2CC(C(=O)NCCS(=O)(=O)N3CCN(c4ccccc4)CC3)CC2=O)cc1 (stereo not given) | 3.26% (inactive) |
| CC1(C)CC(=O)C=C(NC2CC(C)(C)NC(C)(C)C2)C1 | 0.58% (inactive) |
| CC(C)n1c(CN2CCN(Cc3ccccc3)CC2)nc2ccccc21 | -2% (inactive) |
| C=CCN(c1ccc(Cl)cc1)S(=O)(=O)c1cccc(C(=O)OCC(=O)N(C)C)c1 | -16% (inactive) |
| COc1ccc(/C(C)=N/N2CCOCC2)c(O)c1 | -14.9% (inactive) |
| COc1cc(NC(=O)COC(=O)c2ccc([N+](=O)[O-])s2)cc(OC)c1OC | 2.2% (inactive) |
| O=C1c2ccccc2S(=O)(=O)N1CC(O)Cn1c2ccccc2c2ccccc21 (stereo not given) | -0.97% (inactive) |
| CC(C)Oc1ccc(CC(=O)NNC(=S)Nc2ccc(Br)cc2)cc1 | -6.23% (inactive) |

| Structure (SMILES) | inhibition |
| --- | --- |
| CC1Oc2ccccc2N(Cc2cccnc2)C1=O (stereo not given) | -1.95% (inactive) |
| O=C(COc1ccc(Cl)cc1)N1CCN(c2cccc(C(F)(F)F)c2)CC1 | -5.48% (inactive) |
| Cc1ccccc1C(=O)Nc1ccccc1Sc1ccccc1 | -4.34% (inactive) |
| COC(=O)NC1(C(F)(F)F)NC(=O)N(C2CCCCC2)C1=O (stereo not given) | 2.36% (inactive) |
| O=C(NCCCN1CCCCC1)C1CC(=O)N(CCc2ccccc2)C1 (stereo not given) | 1.91% (inactive) |
| O=c1c([N+](=O)[O-])cc(C(F)(F)F)cn1Cc1cccc(Cl)c1 | 4.27% (inactive) |
| CCOC(=O)N1CCC(c2cc(=O)n(-c3ccccc3)[nH]2)CC1 | 2.09% (inactive) |
| CCc1c(Nc2ccccc2C)nc(N)[nH]c1=O | 1.95% (inactive) |
| CC(=O)C12CC(C)=C(C)CC1CC1C3CCC4=CC(=O)CCC4(C)C3CCC12C (stereo not given) | -2.56% (inactive) |
| C=CCSC(CC)(CC)C(N)=O | 3.18% (inactive) |
| N#C[C@]1(S(=O)(=O)c2ccccc2)C[C@@H]2ON=C(c3cccc(Br)c3)[C@@H]2C1 | 0.44% (inactive) |
| CCC[C@H]1CCCC/C=C\CCCC(=O)OCCN1C(=O)OC(C)(C)C | 7.62% (inactive) |
| CCOc1ccccc1NC(=O)CCN1CCN(S(=O)(=O)c2ccc(OC)cc2)CC1 | -0.62% (inactive) |
| COc1ccc(NC(=O)c2ccc(OC)cc2)cc1 | -4.41% (inactive) |
| Cc1ccc(NC(=S)N(Cc2ccco2)C(C)c2cccs2)cc1 (stereo not given) | -0.01% (inactive) |
| O=C(NCc1cccnc1)c1cc(C2CCCCN2C(=O)CCc2ccccc2)on1 (stereo not given) | 1.6% (inactive) |
| CNC(=O)n1ccc(C(=O)N2CCCCC2)n1 | -1.25% (inactive) |
| Cc1cccc([C@@H]2[C@@H]3C(=O)N(Cc4ccccc4)C(=O)[C@@H]3[C@]3(Cc4ccc(Cl)cc4)C(=O)N(c4cccc(Cl)c4)C(=O)N23)c1 | 5.38% (inactive) |
| O=C1/C(=C\c2ccsc2)NC(=S)N1c1ccccc1 | -5.74% (inactive) |
| Cc1nc(-c2ccc(F)cc2)c(CC(=O)N2CCN(S(=O)(=O)c3ccc(F)cc3)CC2)s1 | -1.44% (inactive) |
| O=C1NC2(CCCCC2)N=C1c1ccccc1 | -4.41% (inactive) |
| COc1ccc(C(CNC(=O)c2cc(S(=O)(=O)Nc3cccc(C)c3)ccc2C)N2CCCC2)cc1 (stereo not given) | -3.32% (inactive) |
| Cc1ccc(-n2ncc3c2CC(C)(C)CC3NC(=O)CCc2cnn(C)c2)cc1 (stereo not given) | 0.66% (inactive) |

| Structure (SMILES) | inhibition |
| --- | --- |
| CCOC(=O)[C@]12CCCC=C1N(CCCOC)C(=O)[C@@H]2CC(=O)N1CCOCC1 | -1.19% (inactive) |
| COc1ccccc1CCNC(=O)CN1C(=O)NC2(CCCC2)C1=O | 7.54% (inactive) |
| Cc1nc2ccc(NC(=O)c3cccc(S(=O)(=O)N4CCOCC4)c3)cc2s1 | -9.8% (inactive) |
| CC(C)CCSc1ncnc2c1oc1nc3c(cc12)COC(C)(C)C3 | -2.11% (inactive) |
| Cc1c(C#N)c2ncn(CC#N)c(=O)c2n1-c1ccccc1 | -2.4% (inactive) |
| O=C(/C=C/c1c(F)cccc1Cl)Nc1nn[nH]n1 | -1.92% (inactive) |
| C=CCn1c(SCn2nnc3ccccc3c2=O)nnc1-c1ccc(Cl)cc1 | -0.45% (inactive) |
| O=C1N[C@@H](c2ccccc2)COC(=O)[C@H](Cc2ccc(F)cc2)C/C=C\C[C@@H]1CC(=O)N(CCO)Cc1ccccc1 | 0.87% (inactive) |
| CC1(C(=O)NCc2ccccc2)CSCC(=O)N1CCCN1CCOCC1 (stereo not given) | -2.02% (inactive) |
| COc1ccc(CCNC(=O)COC(=O)Cc2ccccc2F)cc1 | -2.27% (inactive) |
| C[C@H](C(=O)N(C)c1ccccc1)[C@@H](O)c1ccc2ccccc2c1 | -3.71% (inactive) |
| CCC1CCCCN1C(=O)CSc1nc(C)cc(C)n1 (stereo not given) | -1.69% (inactive) |
| Cc1nc2ccccc2nc1CC(O)(c1ccccc1)c1ccccc1 | 1.99% (inactive) |
| O=c1c2ccccc2c(-c2ccccc2)nn1Cc1ccccc1 | -6.9% (inactive) |
| CCOc1ccc(CCNC(=O)COC(=O)CCS(=O)(=O)c2ccc(C)cc2)cc1OCC | -2.58% (inactive) |
| CCCCc1nc2ccccc2c(NC(=O)CN2CCN(C)CC2)c1CCC | -2.31% (inactive) |
| CCOc1ccc(NC(=O)[C@H](C)NC(=O)C2CC(=O)N(c3ccc(OC)cc3)C2)cc1 (stereo not given in full) | -3.05% (inactive) |
| CCN(CC)Cc1csc2ccc(Br)cc12 | 0.36% (inactive) |
| O=C(NCc1ccc(F)cc1F)[C@@H]1CCCN1C(=O)[C@@H]1CCCN1C(=O)c1cccc(Cl)c1 | -0.65% (inactive) |
| O=C(NC12CC3CC(CC(C3)C1)C2)N1CCCC(CO)C1 (stereo not given) | -3.42% (inactive) |
| O=C(c1ccc2c(c1)OCO2)N1CCNc2ccccc2C1 | -2.69% (inactive) |
